# Source: PubChem BioAssay (National Center for Advancing Translational Sciences (NCATS))
# Tau fibril FP – inhibitors of human tau fibril formation; P10636; K18 P301L tau heparin fibrillization, Alexa594 FP, 6 h; Potency, µM (highest dose often 57.7 µM), for the others: top-dose activity, negative = inhibition, most hits filed as inhibitors; 280,000 compounds, 0.39% hits; further: potency means the concentration at half of the fitted maximal effect; nearly all actives have a fitted effect of over 55% in size
# Target sequence (P10636 561-689 P618L limits assumed): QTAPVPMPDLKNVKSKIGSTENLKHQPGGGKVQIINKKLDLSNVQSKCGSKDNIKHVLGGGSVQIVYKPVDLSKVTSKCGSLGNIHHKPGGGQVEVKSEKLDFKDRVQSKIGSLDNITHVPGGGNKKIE
#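 Compound effects on tau fibrillization are measured by Alexa 594 fluorescence polarization (ex 555, em 632 nm). K18 P301L tau is used at 15 uM with 0.24 uM labeled tracer, and 20 uM heparin induces aggregation over 6 hr at 37 C.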
# Tau ThT inhib – tau fibrillization inhibition (ThT binding); 270,000 compounds, 2.1% hits; recombinant tau K18 P301L, heparin-induced fibrillization, ThT fluorescence; Potency, µM (titrated, usually from 57.4 µM), for the others: top-dose activity, negative = inhibition, usual class: inhibitors; AID 1460; further: potency means the concentration at half of the fitted maximal effect; nearly all actives have a fitted effect of over 55% in size
#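 Heparin-induced fibrillization of the P301L-mutant K18 repeat-domain fragment of human tau was followed by ThT binding in quantitative high-throughput format.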
# Tau fluor counter – counter-screen for tau fibril formation inhibitors. 280,000 compounds, 0.93% hits. Potency, µM (top dose mostly 57.7 µM), without a hit: top-dose activity change, negative = decrease. AID 1463. tau K18 P301L Alexa594 fluorescence, heparin fibrillization; further: potency means the concentration at half of the fitted maximal effect; nearly all actives have a fitted effect of over 55% in size
#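 Human tau K18 P301L (15 uM unlabeled, 0.24 uM Alexa 594-labeled) in 100 mM sodium acetate pH 7 with 20 uM heparin, 6 hr at 37 C. ThT 30 uM added, 1 hr ambient; Alexa 594 FP and total fluorescence read at 555/632 nm.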
# Sfp inh – inhibitors of Bacillus subtilis Sfp phosphopantetheinyl transferase | 310,000 compounds, 3.5% hits | Q9F4F7 | Biochemical Sfp PPTase activity, qHTS | Potency, µM, for inactives: largest response in the series, negative = inhibition, most hits filed as inhibitors;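 further: the enzyme is Sfp with the accession as filed and its product quenches rhodamine fluorescence; potency means the concentration at half of the fitted maximal effect; 0% = enzyme reaction without inhibitor and -100% = no enzyme wells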
#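 Reaction rates are the 30-min fluorescence difference (ex 525, em 598 nm) in wells containing 15 nM Sfp, 5 uM rhodamine-CoA and 12.5 uM BHQ-2-YbbR at pH 7.6 with 10 mM MgCl2.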
# Coupling enz – coupling enzyme interference in Giardia aldolase counter-screen; coupling enzyme system counterscreen, AmpLite Red fluorescence; activity change, negative = inhibition, % at 58.2 µM, hits read low; 290,000 compounds, 0.67% hits; AID 2472; in the data active means activity change below about -30%
#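 Activity here indicates interference with the coupling reaction, not aldolase inhibition. Compounds at 57.5 uM final met coupling enzymes for 10 min at RT; substrate and AmpLite Red detection followed, with a 525/598 nm fluorescence read after 20 min.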
# An asterisk follows results filed as active; ? = inconclusive; / = no result shown; ! = a repeat was not active; [ ] = remark or other dose. Shown are actives, neighbours in structure and some others; about 5.2% of the full set was active somewhere. Unless noted, the call rests on the fitted dose curve; in most records, active means well fitted curve in the direction sought with a large enough effect; inconclusive means small, poorly fitted or top-dose-only effect, or another doubt; inactive means no such curve, though single readings can be large; an effect the other way counts as inactive or inconclusive. Unless noted, on the % scale 0 is the no-effect control and ±100 the full control effect.
SMILES,Tau fibril FP,Tau ThT inhib,Tau fluor counter,Sfp inh,Coupling enz
Cc1ccc(NC(=O)CSc2nnc3c(n2)[nH]c2ccccc23)cc1,/,/,/,14%,0
Cc1cccc(-n2c(-c3csc(C)c3)n[nH]c2=S)c1,1%,-9%,-5%,4%,-2
Cc1cc(C)c2c(CC(=O)Nc3ccc(S(=O)(=O)N4CCCC(C)C4)cc3)coc2c1 (stereo not drawn),14µM*,12%,?,/,/
CCc1ccc(/C=C2\CN(CC)Cc3c2nc2ccccc2c3C(=O)O)cc1,?,25µM*,-29%,2.5µM*,-34*
Cc1ccc(NC(=O)CSc2nnc(N)s2)c(C)c1,1%,-5%,0%,/,/
CC1(C)OC(c2ccccc2)=C/C(=C/C=Nc2ccccc2)O1,13%,?,-17%,2%,-5
COc1cc(C(CC(=O)N2CCOCC2)c2c(OC)cc(OC)c3c(-c4ccccc4)cc(=O)oc23)cc(OC)c1OC (stereo not drawn),/,/,/,1%,1
O=C1N=C(N2CCOCC2)S/C1=C\c1ccccc1OS(=O)(=O)c1ccccc1,6%,2%,-1%,26%,1
COc1ccccc1-c1noc(-c2ccc(N3CCOCC3)c([N+](=O)[O-])c2)n1,4%,3%,2%,/,/
CC1=C(Nc2ccc(C(=O)O)cc2)C(=O)c2ccccc2C1=O,/,/,/,-1%,-12
NCCSSCCN,?,14µM*,-19%,45µM*!,7
CCOc1ccc(NC(=O)Cc2cccc3ccccc23)c([N+](=O)[O-])c1,3%,-11%,-20%,6%,0
O=C(O)CCSCC(=O)c1ccc2c(c1)OCCO2,-9%,?,-11%,45µM*,2
O=[N+]([O-])c1cc(S(=O)(=O)C(F)(F)F)ccc1Sc1nc2ccccc2s1,-13%,16µM*,13µM*[quencher],-9%,-2
Cc1cc(O)ccc1Nc1nc(-c2sc(N)nc2C)cs1,?,13µM*,?,-3%,5
Cc1ccc(C(=O)NC(=S)Nc2c(C)ccc3nsnc23)cc1,-6%,-17%,-9%,35µM*,-10
CC(C)CCC[C@@H](C)[C@@H]1CC[C@H]2C3=CC=C4CC(O)CC[C@]4(C)[C@H]3CC[C@@]21C (stereo partly drawn),/,/,/,?,-2
O=C1c2ccccc2C(=O)N1c1cccc(-c2csc(Nc3ccc4c(c3)OCO4)n2)c1,?,8.9µM*,7.9µM*[quencher],?,-2
CCOC(=O)c1sc(=S)n(-c2ccc(Cl)cc2)c1SC,0%,0%,-13%,-11%,-3
COc1ccc(-n2c(=O)c3ccccc3n(CC(=O)Nc3cc(C)on3)c2=O)cc1OC,2%,20%,-2%,45µM*,2
Cn1c(-c2c(N)n(CCCc3ccccc3)c3nc4ccccc4nc23)nc2ccccc21,4%,4%,3%,18%,/
COC(=O)c1ccccc1S(=O)(=O)N1CCc2nc(-c3ccc(OC)cc3C)c3c(c2C1)CO[C@@H](c1ccccc1)C3,7%[11.6 µM],12%[11.5 µM],3%[11.6 µM],-12%,2
Cc1ccc(C(=O)N/C(=C/c2ccco2)C(=O)Nc2cccc(C)c2)cc1,-2%,?,-19%,35µM*,-5
Cc1noc(C)c1-c1nccc(NCc2cccs2)n1,/,/,/,13%,-10
CCN(CC)CCCC(C)n1c(-c2ccccc2)nc2c(NCCO)nc(C)nc21 (stereo not drawn),-5%,-12%,-17%,24%,2
SMILES,Tau fibril FP,Tau ThT inhib,Tau fluor counter,Sfp inh,Coupling enz
CCc1ccc(S(=O)(=O)/N=C2\C=C(NS(=O)(=O)c3ccccc3)C(=O)c3ccccc32)cc1,/,/,/,-6%,-34*
N#C/C(=N\Nc1ccccc1)C(N)=S,-1%,?,-23%,18µM*,7
CCN(CC)CCNc1nc(-c2ccco2)c2c(c1C#N)CC(C)(C)OC2,9%,-4%,2%,5%,1
NCCCCCCNS(=O)(=O)c1cccc2c(Cl)cccc12,2%,-12%,-18%,63µM*!,3
CC(C)(C)c1ccc(C(=O)NN=C2CCCC2)cc1,/,/,/,15%,0
O=C1C(Cl)=C(N2CCCCC2)C(=O)N1Cc1ccccc1,-1%,?,-2%,-20%,5
Cc1ccccc1NC(=O)CN(c1ccc(Cl)cc1Cl)S(=O)(=O)c1ccccc1,-3%,-2%,-27%,/,/
COc1ccc(CCNC(=O)c2cc(C)nc3c2c(C)nn3-c2ccc(C)cc2)cc1OC,-9%,-18%,-17%,/,/
Fc1ccc(-c2cnn3c(-c4cccs4)ccnc23)cc1,-15%,1.4µM*,-14%,-5%,-1
COCCCNC(=O)c1cccn2c(=O)c3cc4ccccc4cc3nc12,-6%,14µM*,-11%,-18%,-25
COc1ccc(C(=O)CSC#N)cc1OC,?,16µM*,-9%,-1%,1
COc1ccc(Nc2cc(Nc3cccc(OC)c3)ncn2)cc1,/,/,/,-5%,1
CC1(C)CC(=O)C(=Cc2cn(CCC#N)nc2-c2ccc(F)cc2)C(=O)C1,-13%,?,2%,56µM*,0
COc1ccccc1C(CCN(Cc1cccs1)C(C)=O)c1ccco1 (stereo not drawn),-4%,?,-6%,20µM*,6
CC(=O)c1ccc2c(c1)C1C=CCC1C(c1ccncc1)N2 (stereo not drawn),?,14µM*,?,-28%,-32*
COc1ccc(S(=O)(=O)Cc2ccc(C(=O)NCc3ccccn3)o2)cc1,1%,-15%,-11%,11%,3
O=C1Nc2ccccc2C(=O)N2CCC[C@@H]12,-8%,0%,-5%,0%,0
CCOC(=O)c1c(S(=O)(=O)N2CCC(C(=O)Nc3ncccc3C)CC2)c(C)n(C)c1C,1%,4%,-4%,/,/
Cc1ccc(F)cc1-c1ccc(C(=O)N=C(N)N)o1,/,/,/,-4%,2
COc1ccc(OC)c(CNC(=O)c2nn(-c3ccc(OC)c(Cl)c3)c(=O)c3c2c2ccccc2n3C)c1,-11%,4%,-7%,/,/
Cc1ccc(CNC(=O)CCC(=O)N2CC3CCCN3c3ccccc32)cc1 (stereo not drawn),11%,-7%,-15%,/,/
CCN(CC(=O)NCc1ccc(Cl)cc1)C(=O)/C=C/c1ccc(Cl)c([N+](=O)[O-])c1,/,/,/,79µM*,/
O=C1c2ccccc2C(Nc2ccc(F)c(Cl)c2)N1Cc1ccco1 (stereo not drawn),4%,?,-28%,32µM*,-4
Cc1nc(Nc2ccc(Cl)cc2)cc(-c2ccccc2)n1,28µM*,21%,13µM*[quencher],/,/
COc1cccc(NC(=S)Nc2ccc(Br)cc2Cl)c1,-13%,-15%,?,-5%,2
Cc1cc(C)c2[nH]c(=O)c(C(c3nnnn3C(C)(C)C)N3CCN(C(=O)c4ccco4)CC3)cc2c1 (stereo not drawn),8%,-11%,3%,18µM*,0
Cc1cc(O)c(C=O)c2c1C(=O)Oc1c(COC(=O)/C=C/C(=O)O)c(O)c(C(=O)O)c(C)c1O2,3.5µM*,8.9µM*,-33%,-52%,10
